SMILES strings stand for the structures. The campaign covered roughly 1,300 compounds. About 120 (9.2%) were called active. Inconclusive results (about 35%) are left out. The call rests on the fitted dose curve; in most records, active means well fitted activation curve with a large enough effect; inconclusive means small, poorly fitted or top-dose-only effect; inactive means flat fitted curve, though single readings scatter. These entries were drawn from the full list. Entries that show only a call come without a potency.

In PubChem BioAssay AID1963319 (National Center for Advancing Translational Sciences (NCATS), 2024) one finds Potency data, which are given here for 44 compounds.
Potency means the concentration at half of the fitted maximal effect.

Chain of Luciferin 4-monooxygenase (Photinus pyralis) (P08659 whole entry, looked up): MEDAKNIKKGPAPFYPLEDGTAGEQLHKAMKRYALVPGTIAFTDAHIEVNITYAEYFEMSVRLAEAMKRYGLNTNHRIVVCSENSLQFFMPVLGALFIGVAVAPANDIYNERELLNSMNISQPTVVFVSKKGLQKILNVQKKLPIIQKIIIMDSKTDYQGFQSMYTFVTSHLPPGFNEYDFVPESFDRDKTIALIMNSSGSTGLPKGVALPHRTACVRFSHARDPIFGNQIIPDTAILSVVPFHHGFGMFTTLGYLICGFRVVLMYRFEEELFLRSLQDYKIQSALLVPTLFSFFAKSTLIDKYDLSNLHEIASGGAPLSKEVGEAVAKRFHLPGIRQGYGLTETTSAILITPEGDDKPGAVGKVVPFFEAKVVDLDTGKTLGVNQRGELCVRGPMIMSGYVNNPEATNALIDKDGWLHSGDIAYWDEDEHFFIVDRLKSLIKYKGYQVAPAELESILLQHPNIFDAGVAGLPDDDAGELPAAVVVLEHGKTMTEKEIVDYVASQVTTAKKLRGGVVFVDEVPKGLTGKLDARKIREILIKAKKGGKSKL

The assay has as its target Luciferin 4-monooxygenase (Photinus pyralis) (UniProt P08659). As to the kind of experiment: Firefly luciferase (FLuc-C-HiBiT) SDR gain of signal screen - plus ATP.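 Further: signal reports ligand binding via conformational change of the enzyme rather than luciferase catalysis; nearly all actives have a fitted effect of over 55% in size.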 The note with it: purified FLuc-C-HiBiT + ATP, HiBiT complementation luminescence; series mostly up to 32.7 µM. The text has this: PI: James Inglese Ph.D. National Center for Advancing Translational Sciences (NCATS), National Institute of Health (NIH), Maryland Discovery and optimization of novel protein-binding ligands underlies many of the methods and applications of biology, drug discovery, clinical diagnostics, and environmental toxicology. Assays for detecting the interaction of, for example, a molecule with a macromolecular target also referred to here as the target of interest (TOI) is dependent on a compatible output technology. Depending on the nature and knowledge surrounding the TOI, whether a receptor, enzyme, regulatory subunit or scaffold, or a sequence-defined nucleic acid folded into a complex tertiary structure, assay strategies can vary widely. Here we exploit ligand-biased changes in the structural dynamics of the target protein to control reporter alpha complementation allowing a non-competitive, non-functional, non-separation measure of ligand-target interaction. […] Using a chemical library of >1,200 compounds enriched for scaffolds known to be associated with the inhibition of firefly luciferase (FLuc) activity (PubChem AIDs 2309) we first illustrate and compare the Structural Dynamics Response (SDR) assay vs. the standard functional FLuc enzyme assay (2). Secondly, we show the specificity and sensitivity of the SDR for the Abelson tyrosine kinase (ABL1) compared to the serine/threonine protein kinase A, using an enriched chemical library of 128 compounds selected, in part, for activity annotated with ABL1 kinase activity using the Pharos database (3). References: (1) A. S. Dixon et al., NanoLuc Complementation Reporter Optimized for Accurate Measurement of Protein Interactions in Cells. ACS Chem Biol 11, 400-408 (2016). […] Chemistry & Biology, 19, 1060 - 1072 (2012). (3) K. J. Kelleher et al., Pharos 2023: an integrated resource for the understudied human proteome. Nucleic Acids Res 51, D1405-D1416 (2023).
1. Reagent. Dispense 4 uL FLuc-C-HiBiT enzyme-buffer solution per well at a final enzyme concentration of 10 nM with or without 10 uM ATP into columns 2-48 of white, solid bottom medium bind 1536-well plates (Greiner Bio-One) by BioRaptr 2. Dispense respective buffer without enzyme at 4 uL/well in column 1 of assay plates. 2. Compounds. Library compounds and PTC124 control added at 23 nL per well, transfer by Pin Tool. 3. Incubation. Incubate enzyme and compounds at room temperature for >30 min, protect from light. 4. Reagent. (SDR assay) Add 3 uL/well of Nano-Glo HiBiT reagent (Promega) to assay plates for SDR assay with ATP. 5. Incubation. Incubate enzyme and substrate or detection reagent at room temperature for 5-10 min, protect from light. 6. Detector. HiBiT SDR assay measured using CCD-based camera (ViewLux) with settings as follows: Exposure, 1 sec; Gain, High; Speed, Slow; Binning, 2X. REFERENCES: Inglese J, Shamu CE and Guy RK, Reporting data from high throughput screening of small molecule libraries, Nature Chemical Biology, 2007, 3(8): 438-441. doi.org/10.1038/nchembio0807-438.
Regarding `Cc1ccc(Nc2c(-c3ccc(N(C)C)cc3)nc3nc[nH]n23)cc1`, the Potency entry was “inactive”.
Next, `COc1ccc(CC(=O)Nc2ccc(-c3nc4ccccc4s3)c(C)c2)cc1`: “inactive”.
Next, `Cc1cccc(C(=O)Nc2ccc(-c3nc4ccccc4s3)c(C)c2)c1`: “inactive”.
Next, `CC(=O)Oc1ccccc1C(=O)Nc1ccc(-c2nc3ccc(C)cc3s2)cc1`: “inactive”; `Cc1nn(-c2ccc(C(C)C)cc2)c(C)c1[C@@H]1C=C[C@@H](NC(=S)NCC(C)C)C1`: “inactive”.
As for `O=C(NC1CCN(c2cc(-c3ccc(F)cc3)[nH]n2)C1)c1cc2ccccc2[nH]1` (centres undefined), the Potency result was “inactive”.
On to `O=C(Nc1ccccc1)c1nc2c(o1)CCN(Cc1cccc(Cl)c1)CC2`, for which the Potency entry is “inactive”.
In the case of `COc1cccc(-c2nc3ccc(-c4ccc5c(c4)OCO5)cc3o2)c1OC` it was “inactive”.
In the case of `CN1CCN(C[C@@H]2CN(C(=O)CCCc3ccccc3)C[C@@H]2CO)CC1` it was “inactive”; in that of `Oc1cccc(-c2cc3c(cn2)CN(Cc2cccnc2)CCN3)c1`, “inactive”; in that of `OCc1cccc(-c2cc3c(cn2)CN(Cc2ccccc2)CCN3)c1`, “inactive”.
As to `Oc1ccc(-c2nc(C3CC3)nc3c2CCN(Cc2cccc(F)c2)CC3)cc1`, the Potency entry was “inactive”.
In the case of `Cc1ccc2cc(CN3CCN(CC(N)=O)CC3)c(-c3cccs3)nc2c1` it was “inactive”.
As for `Cc1nn(-c2ccc(C(C)C)cc2)c(C)c1[C@@H]1C=C[C@@H](NC(=O)Nc2ccccc2)C1`, the Potency entry is “inactive”.
Consider `Cc1ccc(-c2nc(C(=O)N(C)Cc3ccccc3)no2)cc1`, for which the Potency result was “inactive”.
Next, `CCc1cccc(NC(=O)c2cc(-c3ccccc3)n[nH]2)c1`: “inactive”; `COc1ccc(C(=O)Nc2onc3c2CCCC3)cc1`: 3.94 µM (active).
Next, `C[S+](=O)([O-])CCn1ncc2cc(OCc3cccc(-c4ccccc4)c3)ccc21`: “inactive”; `Cc1ccc(Cl)cc1-n1ncc2c(N3CCC(C(N)=O)CC3)ncnc21`: “inactive”.
`Cc1cccc(-c2cccc(NC(=O)C3CCCN(C(=O)CC(F)(F)F)C3)c2)c1` (centres undefined): the Potency entry was “inactive”.
`Cc1cc(C)n(CCC(=O)N2CCC(Cc3noc(C4CC4)n3)C2)n1` (centres undefined): the Potency entry was “inactive”.
In the case of `CC(=O)c1ccc(NC(=O)CSc2nnc(NC(=O)Nc3ccccc3)s2)cc1`, the Potency entry was “inactive”.
Turning to `OC1(CN2CCCCC2)CCN(c2nc3ccccc3s2)C1` (centres undefined), the Potency entry is “inactive”.
Next, `CCNC(=O)C1C(c2cccc(NC(=O)c3ccc(OC)cc3)c2)OC(=O)N1Cc1ccc(C)cc1` (centres undefined): 3.94 µM (active); `COc1ccc(-c2nc3ccccc3s2)cc1NC(=O)COc1ccccc1C`: “inactive”.
Turning to `O=C(/C=C/c1ccccc1)Nc1cc(-c2nc3cc(Cl)ccc3o2)ccc1Cl`, the Potency entry is “inactive”.
In the case of `CC(=O)Nc1ccc(NC(=O)CCCc2nc(-c3ccc(C(C)(C)C)cc3)no2)cc1` it was “inactive”; in that of `COc1ccccc1OC1(C(=O)O)CCN(c2ncnc3nc[nH]c23)CC1`, “inactive”.
Next, `Cc1ccc(C(=O)Nc2ccc(-c3nc4ccccc4s3)c(O)c2)cc1`: “inactive”.
Regarding `CCOC(=O)C1CCN(C(=O)c2cccc3c2CCN3C(=O)Nc2ccccc2)CC1`, the Potency is 3.13 µM (active).
Next, `CC(=O)c1nn(-c2ccc(OC(F)(F)F)cc2)nc1Nc1ccccc1`: “inactive”.
In the case of `COc1cc(F)ccc1-c1ccc(COc2ccc3c(cnn3CCC(=O)O)c2)cc1` it was “inactive”; in that of `CC(C)C(=O)Nc1cc(-c2nc3ccccc3s2)ccc1Cl`, “inactive”.
In the case of `OCCN1CCN(c2nc(N3CCCCC3)c3cnn(-c4ccc(Cl)cc4)c3n2)CC1` it was “inactive”.
Consider `O=C(CSc1ccc(F)cc1)Nc1ccccc1-c1nc2ccccc2s1`, for which the Potency result is “inactive”.
`COc1ccc(-c2cc(N3CCCC(NC(=O)c4ccsc4)C3)n[nH]2)cc1` (centres undefined): the Potency entry is “inactive”.
In the case of `O=C(COc1ccc(Cl)cc1)Nc1ccc(-c2nc3cc(Cl)ccc3o2)c(O)c1` it was “inactive”; in that of `Cc1nn(-c2ccc(C(C)C)cc2)c(C)c1[C@@H]1C=C[C@@H](NC(=O)CC2(CC(=O)O)CCCC2)C1`, “inactive”.
`Cc1ccc(-c2nnc(SCc3ccccc3C)o2)cc1`: the Potency entry was “inactive”.
For the compound `CN1c2cc(C(=O)Nc3ccccc3)ccc2C(=O)N2CCCCCC21` (centres undefined), the Potency result is “inactive”.
As for `Cc1nn(-c2ccc(C(C)(C)C)cc2)c(C)c1[C@@H]1C=C[C@@H](NC(=O)c2ccco2)C1`, the Potency entry was “inactive”.
For the compound `CNc1nc(C(=O)NCc2ccc3[nH]c(-c4ccc(F)cc4)c(C)c3c2)cs1`, the Potency entry is “inactive”.
Take `Fc1ccc(Nc2nc(-c3ccccc3F)no2)cc1`: the Potency result was “inactive”.
Next, `OCC1CCCN(c2ncnc3c2cnn3-c2ccccc2)C1` (centres undefined): 0.785 µM (active).
